{"source": "paper PMC7819943", "about": "“Rice protein-binding microarrays: a tool to detect cis-acting elements near promoter regions in rice”", "note": "The full ranking holds about 68,000 sequences; the median of “fluorescence intensity (a.u.)” is about 9,100, and the highest 2% start at about 16,000. The entries come from a sample that favours the highest values as a whole."}
{"target": "OsWRKY34 (Oryza sativa, UniProt Q0JBA9 1-250)", "sequence (Q0JBA9 entry or part of it)": "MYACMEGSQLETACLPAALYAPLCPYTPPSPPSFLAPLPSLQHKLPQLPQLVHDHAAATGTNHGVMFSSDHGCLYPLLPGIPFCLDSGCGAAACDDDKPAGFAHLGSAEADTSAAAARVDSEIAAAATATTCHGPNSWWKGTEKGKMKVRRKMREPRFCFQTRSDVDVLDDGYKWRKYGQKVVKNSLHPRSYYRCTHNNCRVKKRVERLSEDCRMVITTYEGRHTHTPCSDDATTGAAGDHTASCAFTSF", "assay": "protein-binding microarray (RPBM); PBS, 2% BSA, 51.3 ng/ul salmon testes DNA, 50 uM zinc acetate, 200 nM TF, 25 C, 1 h; high values mean tight binding", "conditions": "protein: recombinant; tags: N-terminal polyhistidine and DsRed monomer fusion (pET32a); label: CyDye5-dUTP incorporated in the synthesized complementary strand; 3' TTTTT single-stranded linker to array surface; dsDNA, one strand shown", "summary_of_the_method": "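Polyhistidine-tagged DsRed fusions of transcription factors, joined at the N-terminus, were expressed in E. coli BL21-CodonPlus and isolated on Ni–NTA. They were incubated at 200 nM for 1 h at 25 °C on a custom Agilent array, double-stranded and BSA-blocked, in PBS with 2% BSA, salmon testes DNA and 50 µM zinc acetate. The binding signal is per-feature fluorescence intensity (arbitrary units) read on an Axon 4000B scanner after washing.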"}
{"sequence": "TTCTTCTAGAGGAGGAGGAGGCGGCGGGGCGGCGGGCGAGCGGAGTCACCTAGTGCAG", "binding signal": "17300 fluorescence intensity (a.u.)"}
{"sequence": "CAAAACAGCCGCGTTTTGGCTCACTAGTCACTTGTTTGACCGGAGTCACCTAGTGCAG", "binding signal": "9710 fluorescence intensity (a.u.)"}
{"sequence": "CGGCTCGGCTCGGCTCGCGCGGCGGCGGCGGCGGGGCGGCCGGAGTCACCTAGTGCAG", "binding signal": "8890 fluorescence intensity (a.u.)"}
{"sequence": "GAATTAAACTTTGCATGGTTTCTGTTTGGTCAAACTTCTCCGGAGTCACCTAGTGCAG", "binding signal": "9130 fluorescence intensity (a.u.)"}
{"sequence": "TCACTTTTTTTTCCATTCATTGTATGATTTCTTCTATTATCGGAGTCACCTAGTGCAG", "binding signal": "10900 fluorescence intensity (a.u.)"}
{"sequence": "TTTTTTCGGTGTTTTTCTTTTTGTTTCTTTTCGCTTCGCTCGGAGTCACCTAGTGCAG", "binding signal": "12700 fluorescence intensity (a.u.)"}
{"sequence": "TCCCCATGCCATGCAAAATAAATATCCATATTACCGTTTCCGGAGTCACCTAGTGCAG", "binding signal": "8320 fluorescence intensity (a.u.)"}
{"sequence": "ACCTCGGTAATAAAAGATGATCTAACGTAAAATTTATTATCGGAGTCACCTAGTGCAG", "binding signal": "23300 fluorescence intensity (a.u.)"}
{"sequence": "ATTTTGGGACAGAGGTAGCAGTGAACTACACGTACCTTGTCGGAGTCACCTAGTGCAG", "binding signal": "21500 fluorescence intensity (a.u.)"}
{"sequence": "ACCGTGTTGCTGCCTGGTGCTCGCTTTGTTCGTAGGCCTTCGGAGTCACCTAGTGCAG", "binding signal": "8520 fluorescence intensity (a.u.)"}
{"sequence": "ACTTTGATTGGGCTGGGTTCATATGAGATTAGGGGAAAAACGGAGTCACCTAGTGCAG", "binding signal": "13500 fluorescence intensity (a.u.)"}
{"sequence": "GGGCATTGAGTGGTGGGGACGTGTGGGAGGCAGGCGGAGACGGAGTCACCTAGTGCAG", "binding signal": "9540 fluorescence intensity (a.u.)"}
{"sequence": "TCAGTCTGTACACGCCTACACCAGAGTCCAGTGGTCCTAACGGAGTCACCTAGTGCAG", "binding signal": "8100 fluorescence intensity (a.u.)"}
{"sequence": "CAAAATGTTTGACATCGTTGACTTTTTAGCACATGTTTGACGGAGTCACCTAGTGCAG", "binding signal": "15300 fluorescence intensity (a.u.)"}
{"sequence": "GTTGGTTGGCTGTTCCTTGCTTTCATCCAGCTAGCTACTGCGGAGTCACCTAGTGCAG", "binding signal": "10500 fluorescence intensity (a.u.)"}
{"sequence": "GCACCGGCGCCACCGCCCGCGCCCGCACCACCGCCCACGCCGGAGTCACCTAGTGCAG", "binding signal": "8870 fluorescence intensity (a.u.)"}
{"sequence": "ATTTTAATGTATGACGCCGTTGACTTTTTGTCCAACGTTTCGGAGTCACCTAGTGCAG", "binding signal": "25600 fluorescence intensity (a.u.)"}
{"sequence": "GGACGGAGGGGCGGGGTGCGACGCGGACGGCGGCGGCGGGCGGAGTCACCTAGTGCAG", "binding signal": "13500 fluorescence intensity (a.u.)"}
{"sequence": "TTAGTTTTGTTAGATCGTCGATTTTGATTAGTGCGTTTGACGGAGTCACCTAGTGCAG", "binding signal": "9190 fluorescence intensity (a.u.)"}
{"sequence": "CTATTCTTGTGCATTCTGTTTTTTATCGTACATGCTACAGCGGAGTCACCTAGTGCAG", "binding signal": "11800 fluorescence intensity (a.u.)"}
{"sequence": "TTTTGGTTTTATGAGGCGGTGGATGGATACTTGTTACACTCGGAGTCACCTAGTGCAG", "binding signal": "10300 fluorescence intensity (a.u.)"}
{"sequence": "AGTTAGTCAAGCGTATCCTATTTTACGTGCCCGCGCGAATCGGAGTCACCTAGTGCAG", "binding signal": "9610 fluorescence intensity (a.u.)"}
{"sequence": "ATACTCCCTCCGTTTCAAAATGTTTGACACCGTTGACTTTCGGAGTCACCTAGTGCAG", "binding signal": "12500 fluorescence intensity (a.u.)"}
{"sequence": "TGATTGTGTTTGTAGACTTGGTTGGTATTGTTGAACGGATCGGAGTCACCTAGTGCAG", "binding signal": "11800 fluorescence intensity (a.u.)"}
{"sequence": "CTCCCTCTATCAAAAAAATGTTTGACGCCGTTGACTTTTTCGGAGTCACCTAGTGCAG", "binding signal": "25600 fluorescence intensity (a.u.)"}
{"sequence": "GGAGGTCGGTGGCCTCGGCGGTGGAGGTCGGGGTCGGGGACGGAGTCACCTAGTGCAG", "binding signal": "16500 fluorescence intensity (a.u.)"}
{"sequence": "CCCTCCTCTCCGCGCGCGCCACCTGTCCATCCGCGCGGAGCGGAGTCACCTAGTGCAG", "binding signal": "8970 fluorescence intensity (a.u.)"}
{"sequence": "AACTATTTTTTTATGGGTTTGTTGTGTAGATCATGTAGCACGGAGTCACCTAGTGCAG", "binding signal": "11100 fluorescence intensity (a.u.)"}
{"sequence": "CTCCGTCACTCAGATTTAATACATGACTCTCTATTATTCCCGGAGTCACCTAGTGCAG", "binding signal": "9060 fluorescence intensity (a.u.)"}
{"sequence": "AGTTTTGCACTGTTTATGTCTCACGTTTGACCGTTCGTTTCGGAGTCACCTAGTGCAG", "binding signal": "11400 fluorescence intensity (a.u.)"}
{"sequence": "GTTGGTGGTGGTGGTGGAGGAGGCGGTGGTGGGATCGATGCGGAGTCACCTAGTGCAG", "binding signal": "23900 fluorescence intensity (a.u.)"}
{"sequence": "GGTGGGAGCACGATGCGGGACGTGGGGTGGGATCGGAAGCCGGAGTCACCTAGTGCAG", "binding signal": "8590 fluorescence intensity (a.u.)"}
{"sequence": "GCCTTTTTTCCTTTGTCTTTTTCCGGCCCGCGTTCTTTTTCGGAGTCACCTAGTGCAG", "binding signal": "17400 fluorescence intensity (a.u.)"}
{"sequence": "AGGAAATGTCTCATCAAATACTAGATTGGTTTTTTTTTACCGGAGTCACCTAGTGCAG", "binding signal": "8960 fluorescence intensity (a.u.)"}
{"sequence": "GTCCGCATCGAGCCGCAGATCTTTCTCACCGCCACCGATGCGGAGTCACCTAGTGCAG", "binding signal": "8140 fluorescence intensity (a.u.)"}
{"sequence": "GTAATTCTGTTGTCATACGGTTTATTGTGTGGTTGCTGAACGGAGTCACCTAGTGCAG", "binding signal": "9010 fluorescence intensity (a.u.)"}
{"sequence": "GCATTTCGTGTTCCCTTTTTGCCTTTTTTTCCCCTTTTCTCGGAGTCACCTAGTGCAG", "binding signal": "10300 fluorescence intensity (a.u.)"}
{"sequence": "GGGTGCTGGGGCTTTGGCTGCCTTGACTTGGATTGCCTTCCGGAGTCACCTAGTGCAG", "binding signal": "8640 fluorescence intensity (a.u.)"}
{"sequence": "TTAGCAAAAACATATCCTTTCTTGCCACACTACTAAGCCACGGAGTCACCTAGTGCAG", "binding signal": "8160 fluorescence intensity (a.u.)"}
{"sequence": "TTCATGGAGTCTACTACTCTACTCCCTCTATTTTCAAATACGGAGTCACCTAGTGCAG", "binding signal": "9010 fluorescence intensity (a.u.)"}
{"sequence": "CATCCGGCCATGGTGATGACCGGCGGCGATGATCAGCAGCCGGAGTCACCTAGTGCAG", "binding signal": "48200 fluorescence intensity (a.u.)"}
{"sequence": "CCCTAAATATTTGACGCCGTTGACTTTTTTAAATATGTTTCGGAGTCACCTAGTGCAG", "binding signal": "27300 fluorescence intensity (a.u.)"}
{"sequence": "GGGGTTTTTCTTATGTTAGTATATGTGTGGGATGTGTGAACGGAGTCACCTAGTGCAG", "binding signal": "16800 fluorescence intensity (a.u.)"}
